# Article PMC8384837, “Expanding the binding specificity for RNA recognition by a PUF domain”
# Substitutions are numbered along the chain they refer to.
# Columns and labels:
# Test in all cases: yeast three-hybrid, YBZ-1, SC-Leu-His + 0.5 mM 3-AT, 4 days
# Conditions in all cases: tags: N-Gal4 AD-HA kept; label: inside an RPR1-promoter hybrid RNA with tandem MS2 sites; ssRNA
# [1] = target: PUM1 PUF domain R3-TRW (Homo sapiens, UniProt Q14671 828-1176, C935T;Q939W)
# Outline: (§1)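 Repeat regions from input (SC-Leu) and selection (SC-Leu-His + 0.5 mM 3-AT) plates were PCR-amplified and Illumina-sequenced after four days of growth. The cells were strain YBZ-1 with a LexA–MS2 coat fusion and a HIS3 reporter, co-expressing Pumilio-1 PUF domain libraries and matching RNA elements from a centromeric plasmid. The interaction score is the log change in variant frequency from input to selection, taken in log2 with a pseudocount of 1 for absent variants.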
# [2] = target: PUM1 PUF domain R3-RSW (Homo sapiens, UniProt Q14671 828-1176, C935R;R936S;Q939W)
# Outline: as §1
# [3] = target: PUM1 PUF domain R3-VSK (Homo sapiens, UniProt Q14671 828-1176, C935V;R936S;Q939K)
# Outline: as §1
# [4] = target: PUM1 PUF domain R3-RTI (Homo sapiens, UniProt Q14671 828-1176, C935R;R936T;Q939I)
# Outline: as §1
# [5] = target: PUM1 PUF domain R8-LFK (Homo sapiens, UniProt Q14671 828-1176, N1122L;Y1123F;Q1126K)
# Outline: as §1
# [6] = target: T1, PUM1 PUF domain R6-RHS (Homo sapiens, UniProt Q14671 828-1176, N1043R;Y1044H;Q1047S)
# T1 sequence: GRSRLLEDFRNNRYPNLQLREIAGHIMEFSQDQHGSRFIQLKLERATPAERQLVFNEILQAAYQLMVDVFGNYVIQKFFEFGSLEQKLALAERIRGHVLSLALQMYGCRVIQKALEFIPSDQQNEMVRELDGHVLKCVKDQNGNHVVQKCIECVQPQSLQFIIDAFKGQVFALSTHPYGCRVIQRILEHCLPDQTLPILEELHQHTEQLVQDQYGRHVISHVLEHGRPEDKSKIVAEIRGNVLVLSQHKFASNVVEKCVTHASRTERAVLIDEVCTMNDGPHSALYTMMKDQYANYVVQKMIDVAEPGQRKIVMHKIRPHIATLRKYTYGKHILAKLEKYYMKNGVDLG
# Outline: as §1
# [7] = target: T2, PUM1 PUF domain R6-LYV (Homo sapiens, UniProt Q14671 828-1176, N1043L;Q1047V)
# T2 sequence: T1 sequence with R216L, H217Y, S220V
# Outline: as §1
# [8] = target: PUM1 PUF domain R4-ANC (Homo sapiens, UniProt Q14671 828-1176, N971A;H972N;Q975C)
# Sequence of PUM1 PUF domain R4-ANC (Q14671 828-1176 N971A/H972N/Q975C): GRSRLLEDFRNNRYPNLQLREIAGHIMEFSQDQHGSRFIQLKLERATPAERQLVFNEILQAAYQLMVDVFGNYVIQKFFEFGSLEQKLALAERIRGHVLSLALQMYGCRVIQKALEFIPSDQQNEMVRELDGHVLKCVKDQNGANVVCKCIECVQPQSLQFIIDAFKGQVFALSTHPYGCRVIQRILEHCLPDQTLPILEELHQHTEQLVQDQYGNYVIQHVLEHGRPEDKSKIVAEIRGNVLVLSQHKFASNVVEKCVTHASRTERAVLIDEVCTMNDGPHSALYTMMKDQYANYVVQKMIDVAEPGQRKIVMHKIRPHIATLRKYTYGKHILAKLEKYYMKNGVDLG
# Outline: as §1
# [9] = target: PUM1 PUF domain R7-KPV (Homo sapiens, UniProt Q14671 828-1176, S1079K;N1080P;E1083V)
# Outline: as §1
# [10] = target: PUM1 PUF domain R7-KWK (Homo sapiens, UniProt Q14671 828-1176, S1079K;N1080W;E1083K)
# Outline: as §1
# [11] = target: PUM1 PUF domain R1-RTS (Homo sapiens, UniProt Q14671 828-1176, S863R;R864T;Q867S)
# Outline: as §1
# [12] = target: PUM1 PUF domain R1-KVI (Homo sapiens, UniProt Q14671 828-1176, S863K;R864V;Q867I)
# Outline: as §1
# [13] = target: PUM1 PUF domain R2-LFS (Homo sapiens, UniProt Q14671 828-1176, N899L;Y900F;Q903S)
# Outline: as §1
# [14] = target: PUM1 PUF domain R2-AYW (Homo sapiens, UniProt Q14671 828-1176, N899A;Q903W)
# Outline: as §1
# [15] = target: PUM1 PUF domain R5-EAE (Homo sapiens, UniProt Q14671 828-1176, C1007E;R1008A;Q1011E)
# Outline: as §1
# [16] = target: PUM1 PUF domain R5-WHY (Homo sapiens, UniProt Q14671 828-1176, C1007W;R1008H;Q1011Y)
# Outline: as §1
# [17] = target: PUM1 PUF domain R5-RNG (Homo sapiens, UniProt Q14671 828-1176, C1007R;R1008N;Q1011G)
# Outline: as §1
sequence,measurement,setting,value
GGCUAGAACUAGUGGAUCCCCCGGCGCCCGGCGGCUCGAGCCCGGGUAAGUGUAAUUAGUCUGCAUGCCGCCGGGCGCCAUGCCUGCAGGUCGACUCUAGAAAACAUG,binding signal,[1],0.56 log2 enrichment (interaction score)
same,binding signal,[2],3.81 log2 enrichment (interaction score)
same,binding signal,[3],3.36 log2 enrichment (interaction score)
same,binding signal,[4],3.21 log2 enrichment (interaction score)
GGCUAGAACUAGUGGAUCCCCCGGCGCCCGGCGGCUCGAGCCCGGGUAAGUGUAAAUAGUCUGCAUGCCGCCGGGCGCCAUGCCUGCAGGUCGACUCUAGAAAACAUG,binding signal,[1],4.35 log2 enrichment (interaction score)
same,binding signal,[5],4.86 log2 enrichment (interaction score)
same,binding signal,[6],2.73 log2 enrichment (interaction score)
same,binding signal,[7],2.81 log2 enrichment (interaction score)
GGCUAGAACUAGUGGAUCCCCCGGCGCCCGGCGGCUCGAGCCCGGGUAAGCGUAAAUAGUCUGCAUGCCGCCGGGCGCCAUGCCUGCAGGUCGACUCUAGAAAACAUG,binding signal,[5],5.27 log2 enrichment (interaction score)
GGCUAGAACUAGUGGAUCCCCCGGCGCCCGGCGGCUCGAGCCCGGGUAAGUGUACAUAGUCUGCAUGCCGCCGGGCGCCAUGCCUGCAGGUCGACUCUAGAAAACAUG,binding signal,[8],2.65 log2 enrichment (interaction score)
GGCUAGAACUAGUGGAUCCCCCGGCGCCCGGCGGCUCGAGCCCGGGUAAGUGUAUAUAGUCUGCAUGCCGCCGGGCGCCAUGCCUGCAGGUCGACUCUAGAAAACAUG,binding signal,[8],4.27 log2 enrichment (interaction score)
GGCUAGAACUAGUGGAUCCCCCGGCGCCCGGCGGCUCGAGCCCGGGUAAGUCUAAAUAGUCUGCAUGCCGCCGGGCGCCAUGCCUGCAGGUCGACUCUAGAAAACAUG,binding signal,[9],4.07 log2 enrichment (interaction score)
same,binding signal,[10],2.57 log2 enrichment (interaction score)
GGCUAGAACUAGUGGAUCCCCCGGCGCCCGGCGGCUCGAGCCCGGGUAAGUUUAAAUAGUCUGCAUGCCGCCGGGCGCCAUGCCUGCAGGUCGACUCUAGAAAACAUG,binding signal,[9],4.82 log2 enrichment (interaction score)
GGCUAGAACUAGUGGAUCCCCCGGCGCCCGGCGGCUCGAGCCCGGGUAAGUGUAAAUCGUCUGCAUGCCGCCGGGCGCCAUGCCUGCAGGUCGACUCUAGAAAACAUG,binding signal,[11],4.45 log2 enrichment (interaction score)
GGCUAGAACUAGUGGAUCCCCCGGCGCCCGGCGGCUCGAGCCCGGGUAAGUGUAAAUUGUCUGCAUGCCGCCGGGCGCCAUGCCUGCAGGUCGACUCUAGAAAACAUG,binding signal,[11],4.22 log2 enrichment (interaction score)
same,binding signal,[12],4.79 log2 enrichment (interaction score)
GGCUAGAACUAGUGGAUCCCCCGGCGCCCGGCGGCUCGAGCCCGGGUAAGUGUAAAAAGUCUGCAUGCCGCCGGGCGCCAUGCCUGCAGGUCGACUCUAGAAAACAUG,binding signal,[13],3.97 log2 enrichment (interaction score)
same,binding signal,[14],3.05 log2 enrichment (interaction score)
GGCUAGAACUAGUGGAUCCCCCGGCGCCCGGCGGCUCGAGCCCGGGUAAGUGUAAAUGGUCUGCAUGCCGCCGGGCGCCAUGCCUGCAGGUCGACUCUAGAAAACAUG,binding signal,[12],2.15 log2 enrichment (interaction score)
GGCUAGAACUAGUGGAUCCCCCGGCGCCCGGCGGCUCGAGCCCGGGUAAGUGUAAGUAGUCUGCAUGCCGCCGGGCGCCAUGCCUGCAGGUCGACUCUAGAAAACAUG,binding signal,[2],0.87 log2 enrichment (interaction score)
GGCUAGAACUAGUGGAUCCCCCGGCGCCCGGCGGCUCGAGCCCGGGUAAGUAUAAAUAGUCUGCAUGCCGCCGGGCGCCAUGCCUGCAGGUCGACUCUAGAAAACAUG,binding signal,[10],2.56 log2 enrichment (interaction score)
GGCUAGAACUAGUGGAUCCCCCGGCGCCCGGCGGCUCGAGCCCGGGUAAGUGUGAAUAGUCUGCAUGCCGCCGGGCGCCAUGCCUGCAGGUCGACUCUAGAAAACAUG,binding signal,[15],3.11 log2 enrichment (interaction score)
same,binding signal,[16],5.78 log2 enrichment (interaction score)
GGCUAGAACUAGUGGAUCCCCCGGCGCCCGGCGGCUCGAGCCCGGGUAAGUGUUAAUAGUCUGCAUGCCGCCGGGCGCCAUGCCUGCAGGUCGACUCUAGAAAACAUG,binding signal,[17],4.63 log2 enrichment (interaction score)
GGCUAGAACUAGUGGAUCCCCCGGCGCCCGGCGGCUCGAGCCCGGGUAAGUGUCAAUAGUCUGCAUGCCGCCGGGCGCCAUGCCUGCAGGUCGACUCUAGAAAACAUG,binding signal,[17],2.64 log2 enrichment (interaction score)
